Screens: PubChem, several laboratories
These entries were drawn from the full list.
CYP2C19 inh = inhibitors of human CYP2C19; P33261; CYP2C19 Supersomes, luciferin-H EGE luminescence, 30 min; inhibition, % at 5 µM; 21% of 96,000 active; AID 778;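 active = CYP2C19 inhibition above a set limit at 5 µM in the primary screen, cut at about 50% in these data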;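 note: plate controls were negative control wells for no effect and 2.5 mM tranylcypromine positive control for full effect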
CYP2C9 inhib = human CYP2C9 inhibition | inhibition, % at 5 µM | CYP2C9 Supersomes, luciferin-H conversion, luminescence | AID 777 | 20% of 96,000 active;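 active = blocking of liver enzyme CYP2C9 beyond about 50% at 5 µM, limit read from the data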
Target sequence (P11712 whole entry, looked up): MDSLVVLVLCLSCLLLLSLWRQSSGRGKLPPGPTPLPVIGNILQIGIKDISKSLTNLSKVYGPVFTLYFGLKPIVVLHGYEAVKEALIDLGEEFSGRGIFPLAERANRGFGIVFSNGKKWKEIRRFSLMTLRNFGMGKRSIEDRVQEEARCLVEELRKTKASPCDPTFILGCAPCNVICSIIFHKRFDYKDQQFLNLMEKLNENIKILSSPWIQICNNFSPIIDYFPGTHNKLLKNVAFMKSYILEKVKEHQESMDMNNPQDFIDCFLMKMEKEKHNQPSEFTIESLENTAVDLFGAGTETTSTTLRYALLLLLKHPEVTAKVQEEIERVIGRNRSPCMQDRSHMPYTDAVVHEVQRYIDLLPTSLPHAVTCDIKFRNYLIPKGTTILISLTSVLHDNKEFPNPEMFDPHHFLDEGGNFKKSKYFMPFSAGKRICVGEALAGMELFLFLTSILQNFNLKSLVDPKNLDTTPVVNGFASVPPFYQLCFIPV
PostGolgi yeast = growth inhibition of a yeast mutant, post-Golgi transport screen | post-Golgi transport phenotypic cell assay | inhibition, % at 10 µM | 0.9% of 98,000 active | AID 739;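 note: yeast cells grown in 1536-well plates; yeast grown about 18 h at 30C before absorbance read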
CYP2C9 act = activators of human CYP2C9; activation factor at 5 µM; recombinant CYP2C9, luciferin-H conversion, luminescence; active compounds read high; factor 1 = untreated enzyme, 0 = blocked; P11712; 1.4% of 96,000 active; AID 1024;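 active = activation factor of 2 or more for CYP2C9 at a 5 µM dose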;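 note: 0 = sulfaphenazole-blocked wells and 1 = vehicle-only wells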
CYP2C19 activ = increases human CYP2C19 enzyme activity | recombinant CYP2C19, luciferin-H EGE luminescence; active compounds read high; 0 = fully inhibited enzyme, 1 = untreated enzyme | activation factor at 5 µM | 96,000 tested, under 10 active | AID 1025;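 active = activation factor of at least 2 at 5 µM in the primary screen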;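 note: 0 = wells with 2.5 mM tranylcypromine and 1 = vehicle-only wells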
PostGolgi ctrl = yeast control strain growth, post-Golgi counter-screen; AID 738; efflux-deficient yeast background strain, growth absorbance A615, 16 h; 5% of 98,000 active; inhibition, % at 10 µM
Numbers without * were called inactive. Cut-off read from the data, not from the text of the source, unless noted: active = inhibition above about 30%; inactive = the rest.

What do the screens show for `CCCNc1nc2c(c(=O)n(C)c(=O)n2C)n1CCC(C)C`?
CYP2C19 inh: 6; CYP2C9 inhib: 48; PostGolgi yeast: 23; CYP2C9 act: 0.5; CYP2C19 activ: 0.9; PostGolgi ctrl: 8

Results for Cc1cc(C(F)(F)F)n2nc(-c3cnn(C)c3C(F)(F)F)cc2n1 ?
CYP2C19 inh: 35; CYP2C9 inhib: -22; PostGolgi yeast: 12; CYP2C9 act: 1.2; CYP2C19 activ: 0.6; PostGolgi ctrl: 6

How did CCc1cc(C(=O)NNC(=S)NCC2CCCO2)cs1 (stereo not drawn) do in these assays?
CYP2C19 inh: 33; CYP2C9 inhib: -40; PostGolgi yeast: -12; CYP2C9 act: 1.4; CYP2C19 activ: 0.7; PostGolgi ctrl: 30*

Results for CC(=O)c1cnc2c(C(=O)O)cnn2c1C ?
CYP2C19 inh: -3; CYP2C9 inhib: -34; PostGolgi yeast: 4; CYP2C9 act: 1.3; CYP2C19 activ: 1; PostGolgi ctrl: -3

Results for Cc1ccc(-n2ccc(=O)c(-c3ccnc(SCc4cccc(Cl)c4)n3)n2)cc1 ?
CYP2C19 inh: 20; CYP2C9 inhib: 56*; PostGolgi yeast: -12; CYP2C9 act: 0.4; CYP2C19 activ: 0.8; PostGolgi ctrl: 19

How did Cc1ccc(S(=O)(=O)C(CCC(=O)c2ccc(Cl)cc2)C(N)=O)cc1 (stereo not drawn) do in these assays?
CYP2C19 inh: -8; CYP2C9 inhib: -63; PostGolgi yeast: 13; CYP2C9 act: 1.6; CYP2C19 activ: 1.1; PostGolgi ctrl: 3

Results for Cn1c(SCC(=O)c2ccc3c(c2)OCO3)nnc1-c1ccccn1 ?
CYP2C19 inh: 52*; CYP2C9 inhib: 15; PostGolgi yeast: 20; CYP2C9 act: 0.8; CYP2C19 activ: 0.5; PostGolgi ctrl: 2

What do the screens show for `C=C(C)Cn1c(CNC(C)=O)nc2ccccc21`?
PostGolgi yeast: 1; PostGolgi ctrl: 4

How did CSc1ncccc1C(=O)OCC(=O)Nc1cc(C(F)(F)F)ccc1N1CCOCC1 do in these assays?
CYP2C19 inh: 38; CYP2C9 inhib: 51*; PostGolgi yeast: 9; CYP2C9 act: 0.5; CYP2C19 activ: 0.6; PostGolgi ctrl: 29

Results for O=C1CCCN1CN(C(=O)c1ccc2c(c1)OCO2)c1ccc(F)cc1 ?
CYP2C19 inh: 14; CYP2C9 inhib: 2; PostGolgi yeast: -1; CYP2C9 act: 1; CYP2C19 activ: 0.9; PostGolgi ctrl: 0

How did CCn1c(SCc2nc3cc(OC)c(OC)cc3c(=O)[nH]2)nnc1-c1ccncc1 do in these assays?
CYP2C19 inh: 6; CYP2C9 inhib: 0; PostGolgi yeast: 9; CYP2C9 act: 1; CYP2C19 activ: 0.9; PostGolgi ctrl: -1

Results for Cc1ccccc1Nc1nc(N)nc(CN2C(=O)NC3(CCCCC3C)C2=O)n1 (stereo not drawn) ?
CYP2C19 inh: 8; CYP2C9 inhib: -8; PostGolgi yeast: -10; CYP2C9 act: 1.1; CYP2C19 activ: 0.9; PostGolgi ctrl: -6

Results for Cc1ccc(/C(O)=C2/C(=O)C(=O)N(CCN3CCOCC3)C2c2cccs2)cc1 (stereo not drawn) ?
CYP2C19 inh: 14; CYP2C9 inhib: -7; PostGolgi yeast: -4; CYP2C9 act: 1.1; CYP2C19 activ: 0.9; PostGolgi ctrl: 25

Results for O=c1c2c([nH]c3ccccc13)CCCC2 ?
CYP2C19 inh: 4; CYP2C9 inhib: -139; PostGolgi yeast: 4; CYP2C9 act: 2.4*; CYP2C19 activ: 1; PostGolgi ctrl: 1

How did CN1/C(=C\C(=O)C(F)F)C(C)(C)c2ccccc21 do in these assays?
CYP2C19 inh: 34; CYP2C9 inhib: 53*; PostGolgi yeast: -7; CYP2C9 act: 0.5; CYP2C19 activ: 0.7; PostGolgi ctrl: 10

What do the screens show for `CCc1cc2cc(C)ccc2nc1SCC(=O)N1CCN(C(=O)c2ccco2)CC1`?
CYP2C19 inh: 41; CYP2C9 inhib: 70*; PostGolgi yeast: -3; CYP2C9 act: 0.3; CYP2C19 activ: 0.6; PostGolgi ctrl: 11

Results for Cc1noc(C)c1S(=O)(=O)N1CCCCC1 ?
CYP2C19 inh: 12; CYP2C9 inhib: 32; PostGolgi yeast: -18; CYP2C9 act: 0.7; CYP2C19 activ: 0.9; PostGolgi ctrl: 2

How did Cc1ccc(S(=O)(=O)NCCNC(=O)c2cc(OCC(F)(F)F)ccc2OCC(F)(F)F)cc1 do in these assays?
CYP2C19 inh: 45; CYP2C9 inhib: 4; PostGolgi yeast: 2; CYP2C9 act: 1; CYP2C19 activ: 0.6; PostGolgi ctrl: 1

How did CCCCNC(=O)C(Cc1ccccc1)NS(=O)(=O)c1ccc2c(c1)c(=O)n(C)c(=O)n2C (stereo not drawn) do in these assays?
CYP2C19 inh: 27; CYP2C9 inhib: 49; PostGolgi yeast: -4; CYP2C9 act: 0.5; CYP2C19 activ: 0.7; PostGolgi ctrl: -11

Results for CCCn1cnc2cc(NCc3ccccn3)ccc21 ?
CYP2C19 inh: 20; CYP2C9 inhib: 14; PostGolgi yeast: 10; CYP2C9 act: 0.9; CYP2C19 activ: 0.8; PostGolgi ctrl: -1

How did CCc1ccc(-c2cc(C(=O)Nn3cnnc3)c3ccccc3n2)cc1 do in these assays?
CYP2C19 inh: 83*; CYP2C9 inhib: 99*; PostGolgi yeast: -10; CYP2C9 act: 0; CYP2C19 activ: 0.2; PostGolgi ctrl: 7

Results for Cn1c(SCC(=O)Nc2ccc3c(c2)OCO3)nnc1-c1cnccn1 ?
CYP2C19 inh: 17; CYP2C9 inhib: -4; PostGolgi yeast: 17; CYP2C9 act: 1; CYP2C19 activ: 0.8; PostGolgi ctrl: -4

Results for CCCC(c1nnnn1CCOC)N(Cc1cc2cc(C)c(C)cc2[nH]c1=O)CC1CCCO1 (stereo not drawn) ?
CYP2C19 inh: 10; CYP2C9 inhib: 14; PostGolgi yeast: -2; CYP2C9 act: 0.9; CYP2C19 activ: 0.9; PostGolgi ctrl: 18

How did Cc1noc(C)c1COc1cccc(C(=O)OC(C)C(=O)Nc2ccc3c(c2)OCO3)c1 (stereo not drawn) do in these assays?
CYP2C19 inh: 37; CYP2C9 inhib: 81*; PostGolgi yeast: -5; CYP2C9 act: 0.2; CYP2C19 activ: 0.6; PostGolgi ctrl: -2

What do the screens show for `Cc1ccc(C(=O)COC(=O)C2CC(=O)N(c3nc(-c4ccccc4)cs3)C2)cc1` (stereo not drawn)?
CYP2C19 inh: 71*; CYP2C9 inhib: 79*; PostGolgi yeast: 4; CYP2C9 act: 0.2; CYP2C19 activ: 0.3; PostGolgi ctrl: -1

What do the screens show for `Cc1cc(-n2ccnc2)n2c(nc3ccccc32)c1C#N`?
CYP2C19 inh: 4; CYP2C9 inhib: 4; PostGolgi yeast: 4; CYP2C9 act: 1; CYP2C19 activ: 1; PostGolgi ctrl: -6

How did CSc1cccc(NC(=O)C2CCCN2S(=O)(=O)c2ccc(Br)s2)c1 (stereo not drawn) do in these assays?
CYP2C19 inh: 98*; CYP2C9 inhib: 74*; PostGolgi yeast: -3; CYP2C9 act: 0.3; CYP2C19 activ: 0; PostGolgi ctrl: 19
